Sm TGR inh = inhibitors of Schistosoma mansoni thioredoxin glutathione reductase; Q962Y6; Potency, µM (titrated, usually from 114 µM), most hits filed as inhibitors; AID 485364; purified TGR, DTNB reduction, TNB absorbance 405 nm; 360,000 compounds, 3% hits; further: nearly all actives have a fitted effect of over 60% in size
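Kinetic colorimetric format: TGR-catalysed, NADPH-driven DTNB reduction monitored via TNB absorbance. Enzyme dispensed at 20 nM; compound exposure 15 min at room temperature before reaction start.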
AmpC inh no detg = AmpC beta-lactamase inhibition without detergent | P00811 | AmpC nitrocefin hydrolysis, absorbance 480 nm, 0.0001% Triton | Potency, µM (doses to about 57.1 µM), most hits filed as inhibitors | 330,000 compounds, 0.52% hits | AID 485341; further: nearly all actives have a fitted effect of over 20% in size
Target sequence (P00811 whole entry, looked up): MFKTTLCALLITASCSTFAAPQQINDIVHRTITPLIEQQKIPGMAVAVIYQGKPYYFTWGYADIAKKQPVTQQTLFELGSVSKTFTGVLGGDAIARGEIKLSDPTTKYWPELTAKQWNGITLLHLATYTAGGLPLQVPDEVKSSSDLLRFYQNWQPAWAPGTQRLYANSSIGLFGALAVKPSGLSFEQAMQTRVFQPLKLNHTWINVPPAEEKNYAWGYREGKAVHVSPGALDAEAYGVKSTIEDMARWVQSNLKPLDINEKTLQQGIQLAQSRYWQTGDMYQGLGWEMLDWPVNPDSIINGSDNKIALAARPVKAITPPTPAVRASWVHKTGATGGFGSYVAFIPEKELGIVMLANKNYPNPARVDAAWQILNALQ
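AmpC (5.3 nM in the dispensed reagent) in 20 mM phosphate pH 7.0 with 0.01% (detergent screen) or 0.0001% Triton X-100 was preincubated with compounds for 15 min at room temperature. Nitrocefin was then added from an 800 uM solution, and hydrolysis was followed at 480 nm.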
AmpC inh detg = blocks E. coli AmpC beta-lactamase in detergent assay; P00811; AmpC hydrolysis of nitrocefin, absorbance 480 nm, 0.01% Triton; Potency, µM (top dose mostly 114 µM), most hits filed as inhibitors; 370,000 compounds, 0.041% hits; AID 485294; further: nearly all actives have a fitted effect of over 25% in size
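AmpC (5.3 nM in the dispensed reagent) in 20 mM phosphate pH 7.0 with 0.01% (detergent screen) or 0.0001% Triton X-100 was preincubated with compounds for 15 min at room temperature. Nitrocefin was then added from an 800 uM solution, and hydrolysis was followed at 480 nm.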
SARS PLP yeast = blocks SARS-CoV papain-like protease in a yeast assay | S. cerevisiae expressing SARS-CoV PLpro, growth rescue | Potency, µM (top dose mostly 32.9 µM), most hits filed as activators | 330,000 compounds, 0.19% hits | AID 485353; calls by dose curve; further: nearly all actives have a fitted effect of over 55% in size
Pf growth 96h = P. falciparum growth inhibition at 96 hour, primary screen for plastid delayed-death inhibitors. P. falciparum luciferase reporter growth, 96 h. Potency, µM (titrated, usually from 28.7 µM), actives largely listed as inhibitors. 320,000 compounds, 6.9% hits
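Plates of compound plus infected erythrocytes (2% hematocrit, 0.05% parasitemia final) incubate 96 hours, 37 C, 5% CO2. Detection reagent added; reduced luminescence from the parasites' luciferase reporter flags inhibition.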
Pf growth 48h = inhibits P. falciparum growth in the first generation, 48 h | P. falciparum luciferase growth in erythrocytes, 48 h | Potency, µM (highest dose often 28.7 µM), hits mostly inhibitors | 310,000 compounds, 5.9% hits
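A one-generation exposure of luciferase-tagged malaria parasites in RPMI 1640/Albumax erythrocyte culture, 37 C and 5% CO2. Inhibition is inferred from decreased luminescence after adding detection reagent.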
Of the large screens only hits and unclear results are named; the others gave an inactive call. Rows were chosen to be rich in hits. Some 12% of all compounds tested hit in one or more screens of this group. Unless noted, the call rests on the fitted dose curve; in most records, active means well fitted curve in the direction sought with a large enough effect; inconclusive means small, poorly fitted or top-dose-only effect, or another doubt; inactive means no such curve, though single readings can be large; an effect the other way counts as inactive or inconclusive.

COc1cccc(-n2nnc(-c3nc(-c4ccccc4F)no3)c2C)c1	none (no result: AmpC inh no detg, SARS PLP yeast, Pf growth 96h, Pf growth 48h)
Cc1c(N(C)S(=O)(=O)c2cc(C(=O)N3CCCC3)ccc2Cl)c(=O)n(-c2ccccc2)n1C	Pf growth 96h 4.7µM, Pf growth 48h 13µM
CCCc1nc2ccc([N+](=O)[O-])cc2[nH]1	Pf growth 96h 10.4µM (no result: Sm TGR inh)
CCN1CCN(C(=O)CCc2nnc(CCc3ccc(OC)cc3)o2)[C@@H](C)C1=O	none
CCOC(=O)/C(C#N)=C/c1c[nH]c2ccccc12	none
CC(C)Cc1ccc(CN2CCCC(NC(=O)c3ccoc3)C2)cc1 (centres undefined)	Pf growth 48h 10µM
O=C(O)c1cccc(N2C(=O)c3cc([N+](=O)[O-])cc4cc([N+](=O)[O-])cc(c34)C2=O)c1	Sm TGR inh 2µM, Pf growth 48h inconclusive
Cc1ccc(C(=O)Nc2nc(-c3ccc([N+](=O)[O-])cc3)cs2)o1	AmpC inh detg inconclusive, Pf growth 96h inconclusive
COc1ccccc1CN1CC(C(=O)NCCc2ccc(C)o2)CCC1=O (centres undefined)	Sm TGR inh 25µM, Pf growth 96h 9.3µM
COC(=O)c1cc2c(cc1NC(=O)c1cnn(-c3ccc(C)cc3)c1-n1cccc1)OCO2	none (no result: AmpC inh no detg, SARS PLP yeast, Pf growth 96h, Pf growth 48h)
O=C(NCSc1ccccc1)c1ccccc1	none
COc1ccc2c(c1)c(C(=O)N/N=C/c1ccc(Cl)cc1)c(C)n2C	Pf growth 96h inconclusive, Pf growth 48h inconclusive
CCC(=O)N1CCc2cc(S(=O)(=O)CCC(=O)N3CCc4ccccc4C3)ccc21	Pf growth 96h 12µM
CCN(CC(=O)Nc1c(F)cccc1F)C(=O)/C=C/c1ccc2c(c1)OCO2	none
COc1cccc(/C=N/NC(=O)c2ccc(-c3ccccc3)cc2)c1O	AmpC inh detg inconclusive, SARS PLP yeast inconclusive, Pf growth 96h 7.4µM (no result: Pf growth 48h)
COc1cc(NC(=O)C2CCCN(S(=O)(=O)c3cn(C)cn3)C2)cc(OC)c1 (centres undefined)	none (no result: AmpC inh no detg, SARS PLP yeast, Pf growth 96h, Pf growth 48h)
COc1cc(C(=O)Nc2ccc(O)cc2)ccc1OC(C)=O	none (no result: Pf growth 96h)
CCn1c2ccccc2c2nnc(SCC(=O)Nc3c(C)n(C)n(-c4ccccc4)c3=O)nc21	Pf growth 96h 11.7µM, Pf growth 48h inconclusive
Cc1ccc(S(=O)(=O)N2CCN(C(=O)CCc3nc4ccccc4c(=O)[nH]3)CC2)c(C)c1	AmpC inh detg inconclusive, Pf growth 96h 11.7µM, Pf growth 48h inconclusive
CC(=O)Nc1ccc(OCC(O)CN2CCN(c3cccc(Cl)c3)CC2)cc1 (centres undefined)	Pf growth 96h 10µM, Pf growth 48h inconclusive
Cc1cccc(Cc2c(C)nc3nc(SCc4ccccc4F)nn3c2C)c1	none (no result: AmpC inh no detg, SARS PLP yeast, Pf growth 96h, Pf growth 48h)
CCN(CC)CCN(Cc1cc2cc(C)ccc2[nH]c1=O)C(=S)NCc1ccco1	Pf growth 96h inconclusive, Pf growth 48h 6.6µM
COc1ccc(CC(=O)OC(C)C(=O)c2ccc(C)cc2)cc1 (centres undefined)	Pf growth 96h inconclusive
Cc1cc(NC(=O)C(C)SCC(=O)O)no1 (centres undefined)	AmpC inh detg inconclusive, Pf growth 48h inconclusive
Cc1cc(C(=O)CN2C(=O)NC3(CCCc4ccccc43)C2=O)c(C)n1Cc1ccco1 (centres undefined)	Pf growth 48h 1.65µM (no result: Pf growth 96h)
CC(C)NC(=O)CSc1nc2ccccc2n1CC(=O)N1CCc2ccccc21	AmpC inh detg inconclusive, Pf growth 96h 13µM, Pf growth 48h inconclusive
Cc1onc(-c2ccccc2Cl)c1C(=O)NC1CCS(=O)(=O)C1 (centres undefined)	AmpC inh detg inconclusive, Pf growth 96h 11.7µM (no result: Pf growth 48h)
CC1CCN(c2nc3c(c(=O)[nH]c(=O)n3C)n2Cc2ccccc2)CC1	none (no result: Pf growth 48h)
COC(=O)CN(C)C(=O)c1ccccc1OC1CCN(S(C)(=O)=O)CC1	Pf growth 96h 13µM
COc1ccc(C(CC(=O)Nc2ccccn2)N2Cc3ccccc3C2=O)cc1OC (centres undefined)	none
Cc1nn(C)c(C)c1S(=O)(=O)N(CC(=O)Nc1nccs1)c1ccc(C(C)C)cc1	Pf growth 96h inconclusive
O=C(c1ccc(Cl)cc1)c1ccc(Oc2cc(NN3CCCCC3)c([N+](=O)[O-])cc2[N+](=O)[O-])cc1	none
O=C(/C=C/c1ccccc1Cl)Nc1nc(-c2cccs2)ns1	none (no result: AmpC inh no detg, SARS PLP yeast, Pf growth 96h, Pf growth 48h)
Cc1ccc(SCC(=O)NC(=O)Nc2ccc3c(c2)OCCO3)c(C)c1	none
CCOC(=O)N1CCN(CC(=O)Nc2sc(CC)cc2C(=O)c2ccc(OC)cc2)CC1	Pf growth 96h 10µM, Pf growth 48h inconclusive
COc1ccc(N2C(=O)[C@@H]3[C@H](C2=O)[C@H]2C=CC=NN2[C@@H]3C(=O)Nc2ccc(Cl)cc2)cc1	Sm TGR inh inconclusive, Pf growth 48h inconclusive
N#Cc1c(NC(=O)CSc2nc(N)cc(=O)[nH]2)sc2c1CCCCCC2	AmpC inh detg inconclusive
CCOc1ccc(C(=O)NCC(=O)N2CCC3CCCCC3C2)cc1OCC (centres undefined)	none
Cc1ccc(C)c(-n2c(-c3ccc(Br)cc3)csc2=NC(=O)c2ccccc2F)c1	Pf growth 96h 0.233µM, Pf growth 48h 0.415µM
O=C1CSC(c2cn(-c3ccccc3)nc2-c2cccs2)N1CC1CCCO1 (centres undefined)	Pf growth 96h 8.3µM, Pf growth 48h 12µM
CCCCCCn1c(N(CC)CC)nc2c1c(=O)[nH]c(=O)n2C	AmpC inh detg inconclusive, Pf growth 96h 1.9µM
COc1ccc(CCN2C(=O)CS/C2=N/NC(=O)c2ccccc2F)cc1OC	none
O=C(Nc1ccc(N2CCOCC2)nc1)c1ccccc1Cl	none
CCCCCC(=O)N/N=C/c1ccc([N+](=O)[O-])o1	Sm TGR inh 40µM (no result: Pf growth 96h, Pf growth 48h)
Cc1ccc(CNC(=O)C2CCCN(c3nn4cc(-c5ccc(C)cc5)nc4s3)C2)cc1 (centres undefined)	none (no result: AmpC inh no detg, SARS PLP yeast, Pf growth 96h, Pf growth 48h)
CCOC(=O)c1c(/N=C/c2ccc(C)cc2O)sc2c1CCN(C)C2	Pf growth 96h inconclusive, Pf growth 48h inconclusive
O=C(NC1CCN(Cc2ccccc2)CC1)c1ccc(S(=O)(=O)NCc2ccco2)cc1	none
CN(Cc1ccccc1)CC(O)COc1ccc(CNCc2ccc(Cl)s2)cc1 (centres undefined)	Pf growth 96h inconclusive, Pf growth 48h 5.9µM
COC(=O)c1ccc(OC(=O)c2ccncc2)cc1O	Sm TGR inh 44.7µM
